These results are taken from PubChem BioAssay (NCI).

Compounds without any hit were thinned out: in the full panel of roughly 83,000, 20% have a hit.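 Step 1: grow cells in 96-well plates. Step 2: add test compound at a single concentration. Step 3: incubate 48 h. Step 4: record percent growth.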 Unmarked numbers belong to inactive results. Activity calls are given as the source filed them.

The test system of this assay is NCI-H226 lung. Briefly: NCI-60 one-dose screen, 48 h (100 = growth as untreated, 0 = no growth, -100 = all killed). The following applies: 10 µM unless noted. On the procedure: Growth inhibition of the NCI-H226 human Non-Small Cell Lung tumor cell line is measured as a screen for anti-cancer activity. Cells are grown in 96 well plates and exposed to the test compound for 48 hours. Compounds are tested at a single concentration, which is 10^-5 M for most compounds. The reported endpoint is percent growth (GI% or GIPRCNT), where numbers from 0 - 100% represent growth inhibition, and numbers from -100% - 0 represent cell death. For example, a value of 40 represents 60% growth inhibition. A value of 0 means no net growth occurred over the course of the experiment. A value of -40 indicates 40% of cells at the beginning of the experiment died by the end of the experiment. A value of -100 means all cells are dead at the end of the experiment.
NCI-60 Human Tumor Cell Lines Screen was performed using the standard one-dose NCI protocol, which is described in more detail at https://dtp.cancer.gov/discovery_development/nci-60/default.htm.
Compounds with GIPRCNT values below 10 were considered active. Activity score was based on GIPRCNT using the following formula: […]
Score is 0 for GIPRCNT values of 100 or above, 50 for GIPRCNT values of 0, and 100 for GIPRCNT values of -100.
Take `O=C1CC[C@H](c2ccc(O)c3c2C(=O)[C@@H]2O[C@@H]2C3=O)c2cccc(O)c21`: the growth is -14.6% (active).

For `CCN(CC)CCCCNc1c2ccc(Cl)cc2nc2ccc(OC)cc12`, the growth is -53.7% (active).

As for `COc1cccc(-c2nc3sccn3c2-c2ccnc(NCCCNS(=O)(=O)c3c(Cl)cccc3Cl)c2)c1`, the growth was 51.8%.

Take `O=C1c2ccccc2C(=O)c2c1ccc1[nH]c(-c3cccs3)nc21`: the growth was 91.9%.

With `CCOc1cc2ncc(C#N)c(Nc3ccc(F)c(Cl)c3)c2cc1NC(=O)CC1CCSS1` (stereo not given), the growth is -50.9% (active).

As for `COc1ccc(/C=C/C(=O)c2cc(O)ccc2O)cc1`, the growth was 94.5%.

Regarding `O=C(COc1ccc(/C=C2\CSc3ccccc3C2=O)cc1)Nc1nccs1`, the growth was 97.9%.

Take `COCCNc1ccc2c3c(cccc13)C(=O)N(CCN(C)C)C2=O`: the growth is 5.99% (active).

On to `CCOC(=O)C(C)(C#N)C1C=CCCC1` (stereo not given), for which the growth was 97.9%.

On to `FC(F)(F)Oc1ccc2nc3nc4ccc[nH]c4cc3c2c1`, for which the growth is 57.2%.

For `COc1cccc(/C=C2\SC(=Nc3ccc(NC(C)=O)cc3)NC2=O)c1OC`, the growth was 103%.

On to `C#CCOc1ccc2ncnc(N3CCN(C(=O)CCl)CC3)c2c1`, for which the growth was -15.9% [8.25 µM] (active).

Turning to `CCOc1cc2c(cc1OCC)C(c1cc(OC)c(O)cc1Cl)NCC2` (stereo not given), the growth is 100%.

Consider `Oc1ccc(N=Cc2ccccc2O)cc1`, for which the growth was 113%.

Consider `COc1ccc(-n2nc(C)c3c(Nc4ccc(NC(=O)Nc5cc(C(F)(F)F)ccc5F)cc4)ncnc32)cc1`, for which the growth was 73.8%.

Take `O=C(N(c1ccccc1)c1ccccc1)n1ccc2nc(Cl)nc(Cl)c21`: the growth was 53.9%.

Turning to `Clc1ccc2c(NCCNc3nc(N4CCOCC4)nc4ccccc34)ccnc2c1`, the growth was -22.5% (active).

On to `O=C1C=CC(=O)N1c1ccc2c(c1)Cc1cc(F)ccc1-2`, for which the growth is 99.3%.

In the case of `O=C1/C(=C/c2ccccc2)SC(=S)N1CCc1ccc(O)cc1`, the growth was 90.2%.

Consider `NC(=NCCCOc1ccc(Cl)cc1)Nc1ccc(C(F)(F)F)cc1`, for which the growth was 97.5%.

In the case of `O=C(/C=C/c1cccc([N+](=O)[O-])c1)c1ccc(O)c(CN2CCN(c3cc4c(cc3F)c(=O)c(C(=O)O)cn4C3CC3)CC2)c1`, the growth was 60.8%.

As to `CSc1nc(Nc2cccc(NC(=O)/C(C#N)=C/c3c(Cl)cccc3Cl)c2)c(C#N)c(-c2cccc([N+](=O)[O-])c2)n1`, the growth is 64.9%.

For `COc1cc2nc(N3CCCC3)nc(Nc3ccccc3)c2cc1OC`, the growth is 29.2%.

Regarding `CN(C)CCN1C(=O)c2cccc3c(N)ccc(c23)C1=O`, the growth was 23.9%.

With `CC(C)c1c(C(=O)c2ccccc2)c(-c2ccccc2)c(-c2ccc(F)cc2)n1CC[C@@H](O)C[C@@H](O)CC(=O)O`, the growth is 62.2%.

Consider `Cc1ccc2c(C(C[N+](=O)[O-])c3ccccc3F)c(-c3ccccc3)[nH]c2c1` (stereo not given), for which the growth is 58.6%.

For the molecule `O=C1C=C(O)C(=O)C(CC2=C(O)C(=O)C=C(O)C2=O)=C1O`, the growth is 102%.

As for `CN(C)[C@@H]1C(=O)C(C(=O)NCc2nc3[nH]cnc(=S)c3[nH]2)=C(O)[C@@]2(O)C(=O)C3=C(O)c4c(O)cccc4[C@@](C)(O)[C@H]3C[C@@H]12`, the growth is 49.5%.

In the case of `CC(C)(C)CC(C)(C)c1ccc(OCCOCC[N+](C)(C)Cc2ccccc2)cc1`, the growth was 31.6%.

As for `O=C1c2cc3c(cc2-c2c1c1ccc(F)cc1c(=O)n2C[C@H](O)[C@@H](O)[C@H](O)CO)OCO3`, the growth was -17.4% (active).

With `CCNC(=O)Oc1ccc(/C(=C(\C)c2ccc(Cl)cc2)c2ccc(OCCN(CC)CC)cc2)cc1`, the growth is 76.7%.

On to `CCC(=O)c1ccc(Cl)s1`, for which the growth was 103%.

As for `COc1ccc(C(=O)c2sc3nc(C)cc(C)c3c2N)cc1OC`, the growth was 89.8%.

With `CC[C@H]1OC(=O)[C@H](C)[C@@H](O[C@H]2C[C@@](C)(OC)[C@@H](O)[C@H](C)O2)[C@H](C)[C@@H](O[C@@H]2O[C@H](C)C[C@H](N(C)C)[C@H]2O)[C@](C)(O)C[C@H](C)CN(C)[C@H](C)[C@@H](O)[C@]1(C)O`, the growth was 103%.

Take `NC(=O)c1cc(I)ccc1NC(=O)/C=C/c1ccccc1Cl`: the growth is 44.1%.

`CCOC(=O)c1sc2nc(-c3cccc(OC)c3)nc(N3CCOCC3)c2c1C`: the growth is 79.5%.

For `O=C(/C=C/c1ccc(C(F)(F)F)cc1)Nc1ccc(C=C2c3ccccc3C(=O)c3ccccc32)cc1`, the growth was 67.8%.

Consider `COc1cc2c(cc1-c1c(C)noc1C)ncc1nc(C3CCOCC3)n([C@H](C)COC(F)F)c12`, for which the growth was 55.2%.

Turning to `CCN=C1C=CC(=C(c2ccc(N)cc2)c2ccc(N(CC)CC)c(C)c2)C=C1`, the growth is -30.9% (active).

Regarding `Brc1ccc(-c2csc(Nc3ccccn3)n2)cc1`, the growth was 73%.
